A selection: hits, their analogues and other compounds. The true share with any hit is near 4.8%.
tim10-1 inh – growth inhibitors of tim10-1 mutant yeast, primary screen, luminescence, uHTS; S. cerevisiae tim10-1 ts strain growth, BacTiter-Glo, 24 h; inhibition, % at 20 µM; actives 2.2% (n = 330,000); AID 463190, 2010;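 active = inhibition of at least 40%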;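 also: mutant grown at 25 °C; 0% = DMSO wells with yeast and 100% = wells holding no yeast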
tim23-1 inh – growth inhibitors of tim23-1 mutant yeast, primary screen, luminescence, uHTS. S. cerevisiae tim23-1 growth, BacTiter-Glo luminescence, 24 h. inhibition, % at 20 µM. actives 1.3% (n = 330,000);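 active = growth inhibition of the mutant yeast at or above 50%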;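 also: temperature-sensitive mutant grown at 25 °C; plate controls were DMSO-treated mutant yeast for no effect and medium wells lacking yeast for full effect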
SKKanGAS inh – S. pyogenes SKKanGAS growth inhibitors in kanamycin, primary screen, streptokinase expression inhibitor project, SKKanGAS strain, BacTiter-Glo luminescence. 6 h. inhibition, % at 7.5 µM. actives 1.3% (n = 300,000);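 active = mean replicate score, as percent of positive control median, at least 50; inconclusive = mean below 50 but one replicate at or above 50; inactive = mean and every replicate below 50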;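 also: strain carries kanamycin resistance gene driven by streptokinase promoter and grows in 40 µg/ml kanamycin; loss of luminescence reflects streptokinase promoter inhibition or plain growth inhibition; 0% = median of DMSO wells and 100% = positive control at its reference dose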
TIM10 inh – growth inhibitors of isogenic TIM10 control yeast, primary screen, counter-screen for tim10-1 yeast inhibitor project, luminescence, uHTS; S. cerevisiae TIM10 strain growth, BacTiter-Glo luminescence, 24 h; inhibition, % at 10 µM; actives 1.4% (n = 330,000); AID 463195, 2010;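 active = inhibition of 40% or more at the single tested concentration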;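 also: wild-type TIM10 isogenic control strain grown at permissive 25 °C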
PfHsp90 set2 – growth inhibition of PfHsp90-expressing yeast, primary screen, antimalarial PfHsp90 inhibitor project, S. cerevisiae, BacTiter-Glo luminescence, single point, set 2. BacTiter-Glo ATP, 48 h; yeast lacking PDR1 and PDR3 efflux regulators. inhibition, % at 9.4 µM. actives 0.32% (n = 310,000). AID 504621, 2011;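 active = every replicate shows inhibition above about 80%, whatever the replicate mean, limit read from the data; inconclusive = mean inhibition reaches the set limit but some replicate falls short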;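 also: 0% = DMSO neutral controls and 100% = 20 µM radicicol positive controls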
NALP1 yeast inh – NALP1 inflammasome inhibitors in reconstituted yeast, colorimetric, S. cerevisiae, triplicate retest; S. cerevisiae NALP1/ASC/caspase-1 growth, X-gal OD620, 72 h; inhibition, % at 10 µM; actives 0.61% (n = 280,000); in the data active = inhibition mostly above about 24%, no sharp cut-off; inactive = mostly below about 32%
The depositor's hits bear a star; ? = inconclusive; / = no result given.

SMILES | tim10-1 inh | tim23-1 inh | SKKanGAS inh | TIM10 inh | PfHsp90 set2 | NALP1 yeast inh
O=C(Nc1ccccc1O)c1cccc(S(=O)(=O)N2CCOCC2)c1 | 3 | 15 | 5 | -13 | 3 | 29*
Cc1cccc(N2CCN(C(=O)C3CCN(c4ncnc5c4nc4n5CCCCC4)CC3)CC2C)c1 (stereo not drawn) | 33 | 36 | 6 | 31 | 9 | 22
CCCC(=O)Nc1c2c(nn1-c1ccc(OC)cc1)CS(=O)C2 (stereo not drawn) | 10 | 15 | 0 | 7 | 8 | -1
Cc1cccn2c(=O)c3cc(C(=O)N(C)C)n(C)c3nc12 | 3 | 9 | -2 | 8 | -26 | 17
Cn1nc(-c2ccccc2)c(CSc2ccccc2Cl)c1Cl | -21 | -10 | 75* | -14 | -1 | -3
CCOc1ccccc1C(=O)OCC(=O)Nc1nnc(-c2ccccc2)o1 | 3 | 17 | 77* | -3 | / | /
O=C(NNC1=Nc2ccccc2SC1)c1ccc(F)cc1 | 28 | 24 | 69* | -1 | -11 | -4
CN(C)/C=C/C(=O)c1ccc(Cl)s1 | 2 | 14 | -4 | -7 | -13 | -2
CC1C/C(=N/Nc2nc3ccccc3[nH]2)CC(C)(C)C1 (stereo not drawn) | 38 | 6 | 60* | 27 | -9 | 37
Cc1cc(C)c2c(N=NN3CCOCC3)[nH]nc2n1 | 9 | 5 | 4 | 3 | 102* | 25
C[C@H](NC(=O)c1nc[nH]c1C(=O)N[C@@H](C)c1ccccc1)C(=O)OC(C)(C)C | 19 | 26 | -2 | 25 | 32 | -18
CCCCCCCCC(=O)NNC(=O)c1c(O)c2ccccc2n(CC)c1=O | -21 | 32 | 106* | 6 | 6 | 12
Cc1nnc(C)c2c(C)n(-c3ccc4ncccc4c3)c(C)c12 | 16 | -3 | -6 | 0 | 9 | 25*
O=[N+]([O-])c1ccc(O)c(/C=N/Nc2ncnc3c2cnn3-c2ccccc2)c1 | 12 | 18 | 88* | 11 | 6 | -7
Cc1cccc(NC(=O)c2nc[nH]c2C(=O)N[C@@H](CC(C)C)C(=O)OC(C)(C)C)c1 | 24 | 41 | 100* | 17 | -10 | /
CC(=O)c1cccc(OC(=O)c2ccc3c(=O)n4c(nc3c2)CCC4)c1 | 24 | 15 | 54* | -4 | -88 | /
FC(F)Sc1ccc(NC(=S)NC(c2ccccc2)c2ccccc2)cc1 | 8 | 1 | 126* | 12 | -21 | 10
CCCCCn1c(N2CCC(Cc3ccccc3)CC2)nc2c1c(=O)[nH]c(=O)n2C | 12 | 26 | 93* | -92 | -99 | /
Cc1ccc(C(=O)c2c(C)oc3c2C(=O)C(=O)c2ccccc2-3)cc1 | 22 | 38 | 93* | 23 | / | -4
COc1ccccc1-c1c(C)nn2c(N)c(-c3ccc(Cl)cc3)cnc12 | 11 | 10 | 6 | -16 | -11 | -3
Cc1ccccc1/C=c1\s/c(=C\C(=O)C(C)(C)C)[nH]c1=O | 34 | 34 | -4 | 2 | 5 | -13
O=C(O)c1ccccc1C(=O)Nc1ccc(Br)c(C(F)(F)F)c1 | 6 | -9 | 2 | 4 | 10 | 10
O=C(COC(=O)c1ccc([N+](=O)[O-])s1)NC(c1ccccc1)c1ccccc1 | 20 | 4 | 22 | 7 | -28 | 18
CCn1c(SCC(=O)Nc2cccc(C)c2)nc2ccccc2c1=O | 0 | -4 | 6 | -45 | -6 | 24
CCCCc1ccc(NC(=S)NCc2ccccc2OC)cc1 | 27 | 30 | 59* | 26 | 3 | 9
SMILES | tim10-1 inh | tim23-1 inh | SKKanGAS inh | TIM10 inh | PfHsp90 set2 | NALP1 yeast inh
Cc1nn(-c2ccccc2)c2sc(C(=O)N3CCc4ccccc4C3)cc12 | / | / | 55* | / | -33 | 10
COc1ccc(CC(NC(C)=O)C(=O)NC2CCN(c3ncccc3[N+](=O)[O-])CC2)cc1 (stereo not drawn) | 5 | 7 | -8 | -8 | 2 | 15
CCC(Oc1ccccc1)C(=O)NC1C(=O)N2C1SC(C)(C)C2C(=O)O (stereo not drawn) | 13 | 11 | 111* | 10 | -15 | 4
COc1ccc(C(=O)/C=C/Nc2ccc(S(=O)(=O)Nc3nc(C)cc(C)n3)cc2)c(OC)c1 | 3 | 14 | 7 | -7 | -10 | 0
Cc1ccc(C)c(-c2csc(N)c2C(=O)OC(C)C)c1 | 17 | 16 | 53* | -2 | 5 | -2
CCOc1ccccc1OCCCCCc1c(C)n[nH]c1C | 39 | 4 | 61* | 3 | 11 | -2
COc1cccc(C2=CC(=O)CC(C)(C)C2)c1OC | 12 | 21 | / | 5 | -1 | /
COc1ccc(N2CC(C(=O)N/N=C/c3cc([N+](=O)[O-])ccc3O)CC2=O)cc1 (stereo not drawn) | 7 | 8 | 68* | 0 | -7 | 18
CC(C)(C)[C@@H]1C=C(C(=O)NCc2ccccc2)O[C@H](OCc2ccc(CO)cc2)C1 | 19 | 23 | -1 | 9 | -2 | 4
Nc1ccc(-c2cc(-c3cccc(N)c3)nc(-c3ccccc3)n2)cc1 | -1 | -7 | -14 | -21 | 16 | 14
Cc1ccc2[nH]c(O)c(N=Nc3nc4ccccc4s3)c2c1 | 9 | 12 | 108* | 3 | -4 | /
Cc1ccc(C2=N/C(=C\N3CCCCC3)C(=O)O2)cc1 | 30 | 38 | -18 | 5 | / | 38*
CCOc1ccc(Br)cc1S(=O)(=O)NCc1ccc(S(N)(=O)=O)cc1 | 15 | -1 | -7 | 0 | 3 | -19
Cc1ccc(S(=O)(=O)NC(=O)c2ccc(F)cc2)c(C)c1 | -2 | 8 | -1 | -5 | -23 | -1
Cc1ccc(N(C(C)C(=O)O)S(=O)(=O)c2c(C)[nH]c(=O)[nH]c2=O)cc1 (stereo not drawn) | 2 | -5 | 5 | 11 | -10 | 42*
CCOC(=O)c1nc(Nc2ccc(Nc3ccccc3)cc2)c2ccccc2n1 | / | / | 56* | / | -10 | -5
CCS(=O)(=O)/N=C(\N)c1ccccc1 | -2 | -3 | -5 | -8 | -36 | -10
O=C(NC1CC1)c1cc2c(s1)-c1ccccc1OC2 | 16 | 17 | -10 | 18 | 19 | 34*
